# Records with an inconclusive call do not appear. Where a call stands in place of a potency, no number is given. Active and inactive are the calls of the source. Calls come from the whole dose curve.
# Experiment: p53 small molecule agonists, cell-based qHTS assay with rat liver microsomes: qHTS cell viability counter screen (AID 1963580); note: nearly all actives have a fitted effect of over 45% in size
# Settings: p53RE-bla HCT-116 + rat microsomes, ATP viability, 16 h; series mostly up to 66 µM
# In short: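 p53RE-bla HCT-116 cells were exposed 16 h at 37 C to compounds with rat liver microsomes (0.5 mg/mL) and NADPH (0.5 mg/mL). Viability was measured in the same wells as ATP content by CellTiter-Glo luminescence.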
row,Compound,Potency
1,CCCOc1ccc(S(=O)(=O)N2CCN(CC)CC2)cc1-c1nc2c(CC)n(Cc3ccccn3)nc2c(=O)[nH]1,inactive
2,COc1cc(Cl)c(OC)cc1N,inactive
3,Oc1ccccc1F,inactive
4,NCCCN1CCOCC1,inactive
5,CC(C)OC(=O)c1ccccc1C(=O)OC(C)C,inactive
6,CC1CC(OC(=O)C(O)c2ccccc2)CC(C)(C)N1C (centres undefined),inactive
7,C=CC(=C)CCCC(C)(C)OC(C)=O,inactive
8,CC(=O)N[C@@H](CCC(=O)O)C(=O)O,inactive
9,CC(=O)OCC(=O)[C@H]1CC[C@H]2[C@@H]3CCC4=CC(=O)CC[C@]4(C)[C@H]3CC[C@]12C,inactive
10,CCOc1ccc2nc(S(N)(=O)=O)sc2c1,inactive
11,O=C(O)c1ccc2cc(C(=O)O)ccc2c1,inactive
12,OCCc1ccncc1,inactive
13,CN1C(CSCC(F)(F)F)Nc2cc(Cl)c(S(N)(=O)=O)cc2S1(=O)=O (centres undefined),inactive
14,O=c1cc(O)c(Cl)c[nH]1,inactive
15,N#CCCNCCC#N,inactive
16,CN1CCC(=C2c3ccccc3CCc3cccnc32)CC1,inactive
17,CCO[C@H](Cc1ccc(OCCc2ccc(OS(C)(=O)=O)cc2)cc1)C(=O)O,inactive
18,CC(CC=O)CCCC(C)(C)O (centres undefined),inactive
19,COc1ccc(/C=N/NC(=O)c2ccncc2)cc1OC,inactive
20,C=CCOC(=O)COCCC(C)C,inactive
21,CCOC(=O)CC(=O)c1ccccc1,inactive
22,CCOc1ccccc1OCCN[C@H](C)Cc1ccc(OC)c(S(N)(=O)=O)c1,inactive
23,CCCCCCC(C)Nc1ccc(Nc2ccccc2)cc1 (centres undefined),inactive
24,O=C(NS(=O)(=O)/C=C/c1cccs1)c1ccc(F)cc1Br,inactive
